Giardia killer: Giardia lamblia killing. activity change, % at 7.66 µM, hits read low. 340,000 compounds, 0.15% hits. Giardia lamblia trophozoite viability; in the data active = activity change below about -80%; inconclusive = between about -30% and that limit;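 also: parasites exposed to compound for two days anaerobically before the ATP read; % is scaled to controls: 0 for no effect and ±100 for the full control effect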
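Trophozoite viability was measured as ATP-dependent luminescence, read 15-30 min after reagent addition. Before that, parasites at 100 cells/well were exposed to compounds for 48 h, anaerobically, at 37 deg C.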
uPA surface inh: inhibitors of cell surface uPA generation | cell surface uPA generation assay, qHTS | Potency, µM (highest dose often 38.3 µM), inactives show at the top dose activity change, negative = inhibition, most hits filed as inhibitors | 330,000 compounds, 0.31% hits; active = well fitted inhibition curve with a large enough effect; inconclusive = small, poorly fitted or top-dose-only effect; inactive = no such curve, though single readings can be large or run the other way; tested in mouse RAW 264.7 cells; also: potency is read from the fitted curve at half-maximal effect; % is scaled to controls: 0 for no effect and ±100 for the full control effect; nearly all actives have a fitted effect of over 55% in size
p53 reactivation: re-activators of mutant p53 | H1299 p53-A138V BP100-luciferase reporter, luminescence, 24 h | Potency, µM (highest dose often 92.2 µM), for inactives: at the top dose activity change, positive = activation, most hits filed as activators | 320,000 compounds, 0.063% hits | AID 504706; also: potency is read from the fitted curve at half-maximal effect; % of control where 0% means no effect; nearly all actives have a fitted effect of over 45% in size
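H1299 (p53-null), stable ts p53-A138V + BP100-Luc; 1000 cells/well, Opti-MEM/10% FBS; cpd 4 pt, 1:5; 24 h, 37 deg C, 5% CO2; detection reagent 10 min RT; luminescence.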
ClpP mod: qHTS Assay for Activators of ClpP; purified B. subtilis ClpP, FRET peptide cleavage, 20 min; Potency, µM (doses to about 57.5 µM), without a hit: top-dose activity change, negative = active; 340,000 compounds, 1.9% hits; active = well fitted falling curve with a large enough effect; inconclusive = small, poorly fitted or top-dose-only effect; inactive = no such curve, though single readings can be large or run the other way; also: potency is read from the fitted curve at half-maximal effect; the source files actives as falling curves though it sought activators and does not explain the sign; nearly all actives have a fitted effect of over 65% in size
Target sequence (P80244 whole entry, looked up): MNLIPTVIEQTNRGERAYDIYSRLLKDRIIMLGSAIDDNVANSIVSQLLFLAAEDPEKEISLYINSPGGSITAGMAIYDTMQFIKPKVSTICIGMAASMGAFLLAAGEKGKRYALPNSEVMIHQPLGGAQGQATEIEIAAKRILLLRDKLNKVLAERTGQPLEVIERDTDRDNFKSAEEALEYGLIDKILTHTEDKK
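FRET quenching reversal measured ClpP activation: 10 microg/mL B. subtilis ClpP at pH 8 with the FRET-FV decapeptide, read at 430 nm after 320 nm excitation. The 20-min minus 0-min signal was scaled between DMSO/no-enzyme wells and ADEP (5.8 microM final).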
Mito fusion act: mitochondrial division inhibition or fusion activation | AID 485298 | 320,000 compounds, 0.23% hits | Potency, µM (doses to about 46.1 µM), for inactives: top-dose growth rescue (activation), usual class: activators | S. cerevisiae fusion-defective mutant growth rescue, CellTiterGlo 48 h; also: potency is read from the fitted curve at half-maximal effect; % of control where 0% means no effect; nearly all actives have a fitted effect of over 45% in size
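Temperature-sensitive fusion-defective S. cerevisiae (e.g. fzo1-1, mgm1-5) were grown with compound in YPEG medium (3% ethanol, 3% glycerol) for 48 hours at 37C. Growth rescue was measured as viability by CellTiterGlo luminescence after 10 minutes at ambient.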
B2AR arrestin: beta2AR (human) beta-arrestin recruitment activity | beta-arrestin recruitment to beta2AR, cell-based reporter | Potency, µM (series often up to 46.1 µM), inactives show at the highest dose activation, most hits filed as activators | 330,000 compounds, 0.02% hits;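 also: potency is read from the fitted curve at half-maximal effect; 0% = DMSO controls and full agonism = EC100 isoproterenol or metaproterenol; nearly all actives have a fitted effect of over 65% in size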
Target sequence (P07550 whole entry, looked up): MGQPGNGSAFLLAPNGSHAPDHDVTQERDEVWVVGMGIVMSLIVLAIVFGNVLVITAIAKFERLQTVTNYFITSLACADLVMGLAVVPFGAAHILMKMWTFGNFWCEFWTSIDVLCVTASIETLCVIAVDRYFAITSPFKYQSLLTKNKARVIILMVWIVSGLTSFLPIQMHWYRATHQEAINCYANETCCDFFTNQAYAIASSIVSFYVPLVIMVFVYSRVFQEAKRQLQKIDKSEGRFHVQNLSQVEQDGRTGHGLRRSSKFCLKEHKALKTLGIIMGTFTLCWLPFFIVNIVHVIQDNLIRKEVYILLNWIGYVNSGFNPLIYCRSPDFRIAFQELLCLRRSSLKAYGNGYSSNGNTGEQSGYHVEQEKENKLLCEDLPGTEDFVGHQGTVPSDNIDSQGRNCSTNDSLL
* = called active by the depositor; ? = inconclusive; nt = no result shown. A selection: hits, their analogues and other compounds. The true share with any hit is near 2.1%. Unless noted, calls follow the shape of the dose curve; as a rule, active = well fitted curve in the direction sought with a large enough effect; inconclusive = small, poorly fitted or top-dose-only effect, or another doubt; inactive = no such curve, though single readings can be large; an effect the other way counts as inactive or inconclusive.

SMILES	Giardia killer	uPA surface inh	p53 reactivation	ClpP mod	Mito fusion act	B2AR arrestin
Cc1ccc(NC(=O)C(Cc2ccccc2)n2cccc2)cc1C (configuration not stated)	nt	nt	nt	-4%	nt	nt
Fc1ccc2nc(Nc3nc4cc5c(cc4s3)OCO5)sc2c1	-5	-3%	?	?	9%	0%
Nc1c(-c2nc(-c3cccs3)no2)nnn1-c1cccc(F)c1	nt	nt	nt	-1%	nt	nt
CCN(CC)S(=O)(=O)c1ccc(C(=O)N2CC(=O)Nc3ccc(F)cc3C2c2ccccc2)cc1 (configuration not stated)	nt	nt	nt	0%	nt	nt
COc1cccc(N2CCN(C(=O)c3ccc(=O)oc3)CC2C)c1 (configuration not stated)	1	5%	7%	28µM*	-4%	0%
Nc1ccc(N2CCN(c3cccc(Cl)c3)CC2)cc1	6	-9%	-1%	-7%	4µM*	-2%
NS(=O)(=O)c1ccc(NC(=S)NC(=O)c2ccco2)cc1	2	0%	0%	10µM*	1%	0%
CC1(C)CC(=O)c2cc(OCC(=O)O)ccc2O1	-12	nt	9%	25µM*	1%	0%
Clc1ccc2c(Cl)cc[n+](CCC3CCCCC3)c2c1	nt	nt	nt	-6%	nt	nt
COc1ccccc1NC(=O)c1nc(SCc2ccccc2F)ncc1Cl	nt	nt	nt	-4%	nt	nt
CC(=O)NCCn1ccc2ccccc21	17	-4%	-13%	28µM*	2%	0%
CC(=O)Nc1ccc(-c2cc(C(=O)O)c3ccccc3n2)cc1	?	-15%	-2%	4%	1%	0%
CCOC(=O)CC(=O)CSc1nc(-c2ccc3c(c2)OCO3)cc(C(F)(F)F)c1C#N	5	nt	2%	20µM*	-2%	0%
Cc1c(NC(=O)c2cc(-n3cnnc3)ccc2Cl)cccc1-c1nc2ccccc2s1	-14	nt	5%	1%	-3%	0%
NC(N)=Nc1ccc(/C=C2\C=Cc3ccccc32)cc1	nt	nt	nt	-2%	nt	nt
CCN(c1cc(C)cc(C)c1)S(=O)(=O)c1nnc(NC(=O)c2cccc(F)c2)s1	nt	nt	nt	-13%	nt	nt
CCN(CC)c1ccc(/C=N/NC(=S)NCc2ccco2)cc1	-1	-8%	9%	16µM*	12%	0%
COc1cccc(OC)c1OCCNC(C)(C)C	8	6%	3%	32µM*	0%	-1%
COc1ccc(Cl)cc1N(C)C(=O)Cn1cnc2sc(C)c(S(=O)(=O)N3CCN(c4ncccn4)CC3)c2c1=O	nt	nt	nt	-12%	nt	nt
CCCCCn1c(=O)[nH]c2cc(C(=O)O)ccc2c1=O	2	-5%	4%	22µM*	13%	0%
CCCCCn1c(=O)[nH]c2cc(C(=O)NCCCN(CC)CC)ccc2c1=O	10	-8%	-1%	28µM*	0%	0%
N#Cc1c(NCCN)nc(NCc2ccccc2)c2c1CCN(Cc1ccccc1)C2	0	12%	-3%	29%	1%	-1%
CCN(CC)c1cc2c(cc1F)c(=O)c(S(=O)(=O)c1ccccc1)cn2C	nt	nt	nt	5%	nt	nt
O=C(N/N=C/c1ccc([N+](=O)[O-])s1)c1ccccc1	-90*	-21%	-6%	nt	4%	0%
O=C1CSC(c2ccc(F)cc2)N1c1nc2ccccc2s1 (configuration not stated)	-6	1%	18%	1%	13µM*	-2%
SMILES	Giardia killer	uPA surface inh	p53 reactivation	ClpP mod	Mito fusion act	B2AR arrestin
C=CC[n+]1c(-c2ccc(OC)cc2)csc1NNC(=O)Nc1ccccc1	21	-1%	24%	0%	0%	-1%
O=C(NCCN1CCOCC1)C1(C(F)(F)F)C/C(=C\CCO)CCCO1 (configuration not stated)	-5	nt	nt	nt	nt	nt
O=C(CCc1nnc2n(Cc3ccc(F)cc3)c(=O)c3ccccc3n12)N1CCN(c2ccccn2)CC1	25	3%	-5%	-15%	13µM*	0%
CCOC(=O)COc1cccc2c(=O)n(CC(=O)NCCc3ccccc3)ccc12	-13	-3%	7%	0%	0%	-1%
O=C(NCCCN1CCCC1)Nc1cccc2ccccc12	-24	2%	-13%	?	1%	-1%
Cc1sc2ccccc2[n+]1CCC[n+]1c(C)sc2ccccc21	nt	nt	nt	-3%	nt	nt
COc1ccc(/C=C/C(=O)c2ccc(O)cc2)cc1CN1CCOCC1	17	-8%	?	-1%	-4%	0%
Cc1ccc(Oc2nc3ccccc3n3cccc23)cc1	8	0%	2%	22µM*	11%	0%
COc1ccc(-c2cc(C(=O)Nc3cccc(O)c3)no2)cc1	?	5µM*	-3%	-5%	4%	0%
CCOC(=O)C1=CC[C@@H](c2ccccc2)N(S(=O)(=O)c2ccc(C)cc2)[C@H]1C=C(C)C	nt	nt	nt	0%	nt	nt
C=CCn1c(-c2ccccc2)n[nH]c1=S	-21	0%	12%	-4%	11%	3%
CCOC(=O)c1cnn2c1[nH]c(=O)c1ccccc12	-2	3%	19%	3.5µM*	1%	-1%
CC(=O)Nc1c(S(=O)(=O)c2ccccc2)c2nc3ccccc3nc2n1Cc1ccccc1	2	-9%	1%	16µM*	7%	0%
CNC(=O)c1ccsc1NC(=O)c1ccc2c(c1)CCCC2	-20	?	19%	?	5.6µM*	-1%
CC(=O)Nc1ccc(S(=O)(=O)NCCC(=O)N2CCC(Cc3ccccc3)CC2)cc1	-6	-6%	-2%	11µM*	1%	0%
CC(C)c1ccc(NC(=O)Cn2cc(S(=O)(=O)Cc3ccccc3Cl)c3ccccc32)cc1	nt	nt	nt	-9%	nt	nt
Cc1cc(C)c2c(=O)cc(C(=O)Nc3sc4c(c3C(=O)NCc3ccccc3)CCCC4)oc2c1	nt	nt	nt	1%	nt	nt
COc1cccc(-c2nc(SCC(=O)NC3CCCC3)c(-c3ccccc3)[nH]2)c1	nt	nt	nt	32µM*	nt	nt
CCOC(=O)Cn1cc(/C=C/[N+](=O)[O-])c2ccccc21	-8	10µM*	-9%	2%	-7%	0%
CCOC(=O)N/N=C/c1ccc(OCCSc2ccc(Cl)cc2)c(OC)c1	3	0%	-14%	?	-4%	-2%
CC(=O)N(CC1CCCO1)c1nnc(-c2ccccn2)s1 (configuration not stated)	11	-5%	?	16µM*	-5%	0%
